# Compound activity (PubChem BioAssay)
# Gli-Sufu antag – Gli-Sufu pathway antagonism | Sufu-KO-LIGHT fibroblasts, Gli luciferase reporter luminescence | inhibition, % at 5 µM | hit rate 0.74% among 340,000 | AID 588413;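 active = inhibition above about 55%, limit read from the data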;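 also: 0% = DMSO-treated cells and 100% = wells with medium but no cells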
# MPTP block – permeability transition pore inhibition; isolated mouse mitochondria, Ca2+ swelling absorbance, 30 min; inhibition, % at 10 µM; hit rate 1.4% among 360,000; AID 602449;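 active = inhibition of 50% or more, scaled per plate between neutral and stimulator controls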;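 also: 0% = DMSO wells given calcium and 100% = 1 mM EGTA wells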
# CSC inhib – blocks cancer stem cells; cancer stem cell-like cells viability, luminescence; inhibition, % at 7.5 µM; hit rate 1.1% among 300,000; AID 2717; in the data active = inhibition above about 75%; tested in HMLE shEcad cells
# Mdm2-MdmX inh – human Mdm2/MdmX binding inhibition. O15151+Q00987. SaOS-2 split-luciferase Mdm2/MdmX complementation, luminescence. inhibition, % at 8 µM. hit rate 3% among 330,000. AID 485346;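 active = inhibition of at least 50% at 8 µM in the primary screen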
# Beta apoptosis – beta cell apoptosis inhibition; INS-1E cytokine-induced death, ATP luminescence, 48 h; percent of positive-control rescue, neutral wells zero; protection from apoptosis, % (no concentration beside the values); hit rate 0.8% among 300,000; AID 435005;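 active = Every replicate reaches about 75%, or at least half do and their mean reaches it too, limit read from the data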;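 also: 0% = cytokine-treated negative control wells and 100% = positive control rescue; higher means more ATP so stronger rescue from cytokine killing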
# GRIN3A LBD mod – modulators (binders) of human NR3A ligand-binding domain. NR3A LBD differential scanning fluorimetry, Tm shift; 0% = protein alone, 100% = glycine-bound protein. Tm shift relative to glycine control, % at 25 µM. hit rate 2.5% among 340,000;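 active = melting temperature shift of at least 10% of the positive control shift, at one fixed dose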
# Mdm2 MdmX conf – confirmation of human Mdm2/MdmX interaction inhibitors. shares compounds with Mdm2-MdmX inh. Mdm2-MdmX binding, luminescent assay. inhibition, % at 8 µM. hit rate 55% among 10,000; in the data active = inhibition above about 40%
# FLuc counter – full-length luciferase inhibition in Mdm2/MdmX counter-screen | shares compounds with Mdm2-MdmX inh | SaOS-2 full-length luciferase counterscreen, luminescence | inhibition, % at 8 µM | hit rate 77% among 6,200 | AID 504607;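 active = mean inhibition at 8 µM reaching about 37%, which flags the compound as non-specific, limit read from the data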;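 also: p53-null SaOS-2 cells with luciferase driven by a doxycycline-inducible promoter; compound on cells about two nights before reading with doxycycline added after day one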
# Gli antag conf – Gli-SUFU antagonism confirmation, single concentration; shares compounds with Gli-Sufu antag; Sufu-KO-LIGHT cells, Gli luciferase reporter, luminescence; inhibition, % at 5 µM; hit rate 40% among 2,500;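 active = mean inhibition at 5 µM reaching about 45%, limit read from the data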;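 also: plate controls were DMSO-treated cells for no effect and wells lacking cells for full effect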
# SufuKO cytotox – cytotoxic in Gli-SUFU antagonist counter-screen; cytotoxicity, % at 5 µM; shares compounds with Gli-Sufu antag; Sufu-KO-LIGHT cells cytotoxicity, ATP luminescence; hit rate 32% among 2,500;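 active = mean cytotoxicity at 5 µM above about 25%, limit read from the data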;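 also: cells exposed to compound overnight for roughly 16 to 18 hours; plate controls were DMSO wells with cells for no effect and medium without cells for full effect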
# Wnt3a cs – Wnt3a reporter inhibition counter-screen; shares compounds with Gli-Sufu antag; Wnt-LIGHT cells, Wnt3a-driven luciferase reporter, luminescence; inhibition, % at 6.25 µM; hit rate 20% among 2,500; AID 651995;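 active = mean inhibition above about 25%, limit read from the data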
# Numbers without * were called inactive; . = no result given. An excerpt weighted towards active compounds, which were near 6.6% of everything screened.
SMILES,Gli-Sufu antag,MPTP block,CSC inhib,Mdm2-MdmX inh,Beta apoptosis,GRIN3A LBD mod,Mdm2 MdmX conf,FLuc counter,Gli antag conf,SufuKO cytotox,Wnt3a cs
CCN(C(=O)CN1C(=O)COc2ccc(S(=O)(=O)N3CCOCC3)cc21)c1ccc(OC)cc1,52,0,-10,-2,-1,0,.,.,11,13,-24
Cc1nonc1NC(=O)CSc1nc(C2CCCCC2)nc2ccccc12,10,40,22,40,-4,-6,.,.,.,.,.
CC(C)C(=O)Nc1cccc(NC(=S)NC(=O)c2ccc(Cl)cc2)c1,-47,17,-4,-5,6,-9,.,.,.,.,.
Cc1ccccc1NC(=O)CSc1nnc(CNC(=O)c2ccc3c(c2)OCO3)n1C,-15,-4,-8,-24,-5,0,.,.,.,.,.
COc1ccc(OC)c(NC(=O)CN2C(=O)C(=O)N(Cc3ccccc3)C2=O)c1,-2,0,.,-2,-1,0,.,.,.,.,.
Cc1ccc(-n2[nH]c(C)c(C=Nc3ccc(S(=O)(=O)Nc4nccs4)cc3)c2=O)cc1,.,.,.,-15,14,.,.,.,.,.,.
Cc1cc(C(=O)N/N=C2/CC(C)CC(C)(C)C2)c(C)o1 (centres undefined),52,0,-8,-20,-2,1,.,.,22,22,-2
CC1(C)CC(NC(=O)c2ccc(Cl)c(Cl)c2)CC(C)(C)N1,17,1,-7,10,.,1,.,.,.,.,.
N#Cc1c(-c2cccc(Br)c2)cc(-c2cccnc2)nc1N,53,-1,18,15,8,-4,.,.,20,0,-21
O=[N+]([O-])c1ccc(/C=N/NC(=S)Nc2ccccc2F)o1,2,0,2,11,7,0,.,.,.,.,.
CCOc1ccc(OCC(=O)OCC(=O)Nc2ccccc2C#N)cc1,2,-3,.,9,.,0,.,.,.,.,.
O=c1[nH]c(Nc2nc3ccccc3o2)nc2c1CCCC2,62*,0,70,100*,42,-2,75*,79*,64*,39*,44*
COCCCN1C(=O)C(CC(=O)NC2CC2)CC(C(=O)N2CCOCC2)=C1C (centres undefined),.,-1,.,.,.,.,.,.,.,.,.
CC(NS(=O)(=O)c1cn(C)c(=O)n(C)c1=O)c1ccccc1 (centres undefined),-4,0,-3,-4,-2,1,.,.,.,.,.
Cc1[nH]n(-c2nc(-c3ccc(Cl)cc3)cs2)c(=O)c1N=Nc1ccc(O)cc1,70*,3,-2,63*,52,19*,36,83*,71*,35*,29*
COc1cccc(/C=N/Nc2ncnc3c2ncn3Cc2ccccc2)c1O,51,0,-12,82*,.,-5,82*,63*,78*,32*,69*
O=C(CN1C(=O)c2ccccc2S1(=O)=O)c1ccc(F)cc1,76*,3,9,83*,-6,0,68*,81*,83*,4,91*
CSc1ccc(CN2CCN(S(=O)(=O)Cc3ccccc3)CC2)cc1,9,-2,-17,0,6,2,.,.,.,.,.
CCc1ccc(S(=O)(=O)Nc2c(C)nc3nc[nH]n3c2=O)cc1,-10,-1,-6,-18,-3,-1,.,.,.,.,.
Cc1ccsc1CNc1ncnc2ccc(-c3c(C)noc3C)cc12,53,4,9,94*,-12,-4,69*,52*,62*,25*,-3
CC(C)(C)c1ccc(CN2C3=NCCCN3c3ccccc32)cc1,69*,14,31,69*,41,-1,33,61*,60*,25,15
CCCc1sc(N/N=C/c2ccccn2)nc1-c1ccc(Br)cc1,64*,3,126*,75*,111*,-11,24,.,80*,13,88*
CCOC(=O)c1c(CSc2nc(C)cc(C)c2C#N)n(C)c2cc(Br)c(OC(C)=O)cc12,79*,48,6,72*,111*,2,23,.,80*,38*,10
CCCOc1ccccc1N/C(=N/c1nc(C)cc(C)n1)NC(=O)COc1ccc(OC)cc1,67*,2,28,56*,24,0,19,.,48*,24,-15
COC(=O)c1sccc1NC(=O)CNC(=O)c1ccccc1,2,0,-8,15,3,0,.,.,.,.,.
SMILES,Gli-Sufu antag,MPTP block,CSC inhib,Mdm2-MdmX inh,Beta apoptosis,GRIN3A LBD mod,Mdm2 MdmX conf,FLuc counter,Gli antag conf,SufuKO cytotox,Wnt3a cs
Cc1ccc(C#CC[N+]2(CC#Cc3ccc(C)cc3)CCCCC2)cc1,88*,11,16,55*,113*,-1,50*,52*,89*,39*,-7
Cc1nn(C)c(C)c1CCC(=O)NC1CC(C)(C)Cc2c1cnn2-c1ccccc1 (centres undefined),4,-1,-7,12,-1,-2,.,.,.,.,.
CCOc1ccccc1Nc1nc(N)nc(CN2CCCCC2C)n1 (centres undefined),5,1,-3,7,-4,0,.,.,.,.,.
O=C(Nc1ccccc1F)c1ccc2sc([C@H]3C[C@H](O)[C@@H](CO)O3)nc2c1,.,1,.,.,.,.,.,.,.,.,.
O=C(Nc1ncc(Cc2ccc(SC(F)F)cc2)s1)c1ccc(OC(F)F)cc1,60*,28,75*,62*,16,2,64*,96*,71*,66*,4
O=C(O)c1ccc(NC2=C/C(=N/S(=O)(=O)c3cccs3)c3ccccc3C2=O)cc1,.,11,.,.,.,.,.,.,.,.,.
COc1ccc(/C=N/NC(=O)c2nc(-c3ccccc3)cc(-c3ccccc3)n2)cc1O,55*,-2,.,56*,15,-432,33,121*,1,7,-73
CCCCNc1c(-c2ccc(OC)c(Sc3ccc(OC)cc3)c2)nc2ccccn12,54,2,101*,94*,.,-8,40,65*,57*,26*,3
COc1ccc(/C=C2/SC(=S)N(CCCC(=O)Nc3cccc(O)c3)C2=O)cc1,62*,-1,.,83*,-6,12*,43*,29,58*,0,-21
C=CCn1c(O)c(N=NC(=S)Nc2ccccc2F)c2cc(S(=O)(=O)N3CCOCC3)ccc21,64*,0,-14,64*,28,-4,44*,50*,56*,29*,-23
COC(=O)c1cnc(Oc2ccc(NC(=O)NC(=O)c3c(OC)cccc3OC)cc2)cc1C(F)(F)F,52,4,41,76*,33,2,58*,80*,53*,58*,-31
CCCCn1c(=O)[nH]c(=O)c2c1nc(-c1ccc(-c3ccccc3)cc1)n2C,53,1,13,62*,6,1,35,94*,33,12,-11
